Experimental data as given in PubChem BioAssay (NCATS).
Records with an inconclusive call do not appear. Activity calls are given as the source filed them. The call rests on the fitted dose curve; in most records, active means well fitted curve in the direction sought with a large enough effect; inconclusive means small, poorly fitted or top-dose-only effect, or another doubt; inactive means no such curve, though single readings can be large; an effect the other way counts as inactive or inconclusive.

Legend:
[1] = Quantitative High-Throughput drug screen in 47 multiple myeloma cell lines against the NCATS MIPE library collection: KMS12BM_JCRB cell viability assay (AID 1918971); further: nearly all actives have a fitted effect of over 35% in size; further: potency means the concentration at half of the fitted maximal effect
Outline: (§1)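 Myeloma cells (500 per well) were exposed to MIPE 4.0 compounds by pin transfer and incubated 48 hours at 37C, 5% CO2. Viability was read as ATP by CellTiter-Glo luminescence, normalised to DMSO (100%) and media-only (0%) wells.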

[2] = Quantitative High-Throughput drug screen in 47 multiple myeloma cell lines against the NCATS MIPE library collection: KMS12PE_JCRB cell viability assay (AID 1918972); further: nearly all actives have a fitted effect of over 30% in size; further: potency means the concentration at half of the fitted maximal effect
Outline: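 We plated 500 myeloma cells per well, pinned in MIPE 4.0 compounds, and incubated for 48 hours at 37C. ATP was then quantified with CellTiter-Glo, with DMSO and media-only wells defining 100% and 0%.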

[3] = Quantitative High-Throughput drug screen in 47 multiple myeloma cell lines against the NCATS MIPE library collection: MMM1_PLB cell viability assay (AID 1918976); further: potency means the concentration at half of the fitted maximal effect; nearly all actives have a fitted effect of over 35% in size
Outline: (§2)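 Plated at 500 cells per well, myeloma lines received MIPE 4.0 compounds by pin tool. Following 48 h culture at 37 °C, CellTiter-Glo luminescence gave viability relative to DMSO and media-only controls.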

[4] = Quantitative High-Throughput drug screen in 47 multiple myeloma cell lines against the NCATS MIPE library collection: MOLP8_DSMZ cell viability assay (AID 1918977); further: nearly all actives have a fitted effect of over 45% in size; further: potency means the concentration at half of the fitted maximal effect
Outline: as §2

[5] = Quantitative High-Throughput drug screen in 47 multiple myeloma cell lines against the NCATS MIPE library collection: KMS21BM_JCRB cell viability assay (AID 1918974); details: ATP luminescence, 48 h; viability: at 45.8 µM (top of the series) unless noted; further: potency means the concentration at half of the fitted maximal effect
Outline: (§3)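 Approved and investigational drugs from MIPE 4.0 were added by pin tool to 500 cells per well. After 48 hours at 37C, ATP-based CellTiter-Glo luminescence indicated remaining viability.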

[6] = Quantitative High-Throughput drug screen in 47 multiple myeloma cell lines against the NCATS MIPE library collection: KMS26_JCRB cell viability assay (AID 1918975); further: nearly all actives have a fitted effect of over 45% in size; further: potency means the concentration at half of the fitted maximal effect
Outline: as §1

[7] = Quantitative High-Throughput drug screen in 47 multiple myeloma cell lines against the NCATS MIPE library collection: MM1S_ATCC cell viability assay (AID 1918980); further: nearly all actives have a fitted effect of over 45% in size; further: potency means the concentration at half of the fitted maximal effect
Outline: as §2

[8] = Quantitative High-Throughput drug screen in 47 multiple myeloma cell lines against the NCATS MIPE library collection: NCIH929_DSMZ cell viability assay (AID 1918978); further: nearly all actives have a fitted effect of over 35% in size; further: potency means the concentration at half of the fitted maximal effect
Outline: as §2

[9] = Quantitative High-Throughput drug screen in 47 multiple myeloma cell lines against the NCATS MIPE library collection: OCIMY1_PLB cell viability assay (AID 1918979); further: nearly all actives have a fitted effect of over 35% in size; further: potency means the concentration at half of the fitted maximal effect
Outline: as §2

[10] = Quantitative High-Throughput drug screen in 47 multiple myeloma cell lines against the NCATS MIPE library collection: KMS20_JCRB cell viability assay (AID 1918973); further: nearly all actives have a fitted effect of over 45% in size
Outline: as §3

Measured: Potency

O=C(Nc1cccc(Br)c1)c1cccc(S(=O)(=O)N2CCCCCC2)c1
active: [1] 20.9 µM | [2] 10.5 µM | [3] 18.7 µM
inactive: [4]

COc1ccc(-c2oc3c(CC=C(C)C)c(OC4O[C@H](CO)[C@@H](O)[C@H](O)[C@@H]4O)cc(O)c3c(=O)c2OC2O[C@@H](C)[C@H](O)[C@@H](O)[C@@H]2O)cc1 (stereo not given in full)
active: [1] 18.7 µM | [2] 8.33 µM | [5] 9.35 µM | [6] 23.5 µM | [3] 23.5 µM | [7] 20.9 µM

Cc1ccccc1C(C(=O)NC1CCCCC1)N(C(=O)Cn1ccnc1C)c1cccc(F)c1 (stereo not given)
active: [1] 8.33 µM | [2] 2.35 µM | [3] 10.5 µM
inactive: [8] | [9]

CC(C)(C)COc1ccc(-n2cc(C(=O)O)cn2)cc1C#N
inactive: [1] | [2] | [6] | [4] | [9]

COc1cccc2c1CCCC2CCCN1CCN(C2CCCCC2)CC1 (stereo not given)
active: [1] 23.5 µM | [2] 16.6 µM | [3] 14.8 µM | [7] 20.9 µM

CC(C)C(C)C=CC(C)C1CCC2C3=CC=C4CC(O)CCC4(C)C3CCC21C (stereo not given)
inactive: [1] | [2] | [4]

O=C(Nc1c(Cl)cncc1Cl)c1ccc(OC(F)F)c(OCC2CC2)c1
active: [8] 23.5 µM | [9] 0.0012 µM | [7] 23.5 µM
inactive: [1] | [2] | [5] | [6]

COc1ccc(C2Sc3ccccc3N(CCN(C)C)C(=O)C2OC(C)=O)cc1 (stereo not given)
inactive: [2] | [10] | [8] | [9]
active: [1] 2.64 µM | [7] 18.7 µM

CN(C)c1cc(NC(=O)CNC(C)(C)C)c(O)c2c1C[C@@H]1C[C@H]3[C@H](N(C)C)C(=O)C(C(N)=O)=C(O)[C@@]3(O)C(=O)C1=C2O
active: [3] 14.8 µM | [4] 9.35 µM
not listed: [5] | [10]
inactive: all other assays above

CCOC1OC(=O)C[C@H]1NC(=O)[C@@H]1CCCN1C(=O)[C@@H](NC(=O)c1ccc(N)c(Cl)c1)C(C)(C)C (stereo not given in full)
active: [2] 11.8 µM | [7] 26.4 µM
inactive: [1] | [6] | [4] | [9]

CCCCCNC(=O)N1CCC(CN(Cc2ccc(Cl)cc2)Cc2ccc([N+](=O)[O-])s2)C1 (stereo not given)
active: [1] 23.5 µM | [2] 18.7 µM | [6] 23.5 µM | [3] 20.9 µM

COc1ncc(-c2ccc3nccc(-c4ccnnc4)c3c2)cc1NS(=O)(=O)c1ccc(F)cc1F
active: [1] 0.0662 µM | [2] 0.0935 µM | [6] 0.0526 µM

Cc1cc(OCCCc2c(C(=O)O)n(Cc3cccnc3)c3c(-c4c(COc5ccc(N6CCN([S+](C)(=O)[O-])CC6)cc5)nn(C)c4C)cccc23)cc(C)c1Cl
active: [1] 26.4 µM | [2] 6.62 µM | [6] 20.9 µM | [3] 14.8 µM | [4] 20.9 µM | [8] 3.32 µM | [9] 13.2 µM | [7] 18.7 µM

N#CC(=C(N)Sc1ccccc1N)C(C#N)=C(N)Sc1ccccc1N
active: [2] 23.5 µM | [6] 1.32 µM | [8] 14.8 µM
inactive: [1] | [9]

CC(C)C(=O)Oc1ccc(CO)cc1[C@H](CCN(C(C)C)C(C)C)c1ccccc1
inactive: [2] | [5] | [9] | [7]
active: [1] 14.8 µM

NC1CCC(Nc2nc(Nc3ccc(C(=O)N4CCCCC4)cc3)c3ncn(-c4cccc(F)c4)c3n2)CC1 (stereo not given)
inactive: [1] | [2] | [5] | [4] | [9] | [7]

NC(=O)c1cccc(-c2cc(Nc3ccc(OC(F)(F)F)cc3)ncn2)c1
active: [1] 23.5 µM | [2] 16.6 µM | [3] 20.9 µM
inactive: [9] | [7]

C=C1C(=O)OC2C=C(C)CCC=C(C)CCC12 (stereo not given)
active: [1] 20.9 µM | [2] 20.9 µM | [5] 26.4 µM | [3] 11.8 µM | [8] 20.9 µM | [7] 23.5 µM

CCOC(=O)C1=C(N)Oc2ccc(Br)cc2C1C(C#N)C(=O)OCC (stereo not given)
active: [1] 18.7 µM | [2] 18.7 µM | [6] 14.8 µM | [3] 20.9 µM | [8] 20.9 µM | [7] 16.6 µM

O=C(O)C(O)Cc1ccc(O)c(O)c1 (stereo not given)
active: [5] 0.0083 µM | [6] 20.9 µM | [3] 5.26 µM | [7] 16.6 µM
inactive: [2] | [8]

CC(C)C(=O)Nc1ncc(-c2cc(C(F)F)nn2-c2c(Cl)cccc2Cl)s1
active: [1] 26.4 µM | [6] 18.7 µM
